The AC50 is the concentration giving half of the maximal activity seen.

Results filed as inconclusive are left out. Calls of active or inactive are those of the source. The calls were made as follows: active = hit-call score of the fitted dose curve at least 0.9, where 1 is the maximum; inconclusive = response in the unintended direction; inactive = score below 0.9.

For the test, the target named is human Phosphodiesterase 5 (PDE5), PDE5A (gene 8654) (UniProt O76074). The experiment in a line: NVS_ENZ_hPDE5: NovaScreen (NVS) Enzymatic Assay for human Phosphodiesterase 5 (PDE5) (AID 2283194). As to the method:
NVS_ENZ_hPDE5 is a biochemical, single-readout assay that uses extracted gene-proteins in a cell-free assay. Measurements were taken 1 hour after chemical dosing in a 384-well plate.NVS_ENZ_hPDE5 is one of one assay component(s) measured or calculated from the NVS_ENZ_hPDE5 assay. It is designed to make measurements of enzyme activity, a form of enzyme reporter, as detected with fluorescence intensity signals by Fluorescence and electrophoretic mobility shift technology.Data from the assay component NVS_ENZ_hPDE5 was analyzed into 1 assay endpoint. This assay endpoint, NVS_ENZ_hPDE5, was analyzed in the positive analysis fitting direction relative to DMSO as the negative control and baseline of activity. Using a type of enzyme reporter, loss-of-signal activity can be used to understand changes in the enzymatic activity as they relate to the gene PDE5A. Furthermore, this assay endpoint can be referred to as a primary readout, because this assay has produced multiple assay endpoints where this one serves a enzymatic activity function. To generalize the intended target to other relatable targets, this assay endpoint is annotated to the esterase intended target family, where the subfamily is phosphodiesterase.
Binding assays used specific radioligands (tritiated, iodinated) with non-radioactive competitive displacement ligands in agonist or antagonist protocols (as indicated) and various reference compounds and inhibitors to titrate specific binding to receptors and transporters. Most enzyme assays (CYPs, kinases, phosphatases, proteases, HDACs) used recombinant protein and specific substrates (fluorescence mostly, some colorimetric and radioactive) and inhibitors, followed by a biochemical separation of substrate and product. All assays for the biochemical HTS were initially run in duplicate at a single concentration (10 uM for CYP450 assays and 25 uM for all others). […] Each assay was run with positive and negative controls, and concurrent controls on every plate. The follow-up (secondary) screen tested active chemical-pairs in concentration series, as well as a few additional assays not tested in the primary screen, some selected negative inactives, and several cases re-run in the concentration series for confirmatory purposes.
`Nc1ccccc1N`: the AC50 is 18.1 µM (active).

In the case of `Cc1ccc(C)c(C)c1`, the result was inactive.

In the case of `Cc1cc(NC(=O)C(=O)O)cc(C)c1Oc1ccc(O)c2c1CCC2`, the AC50 is 8.94 µM (active).

For `CCc1c(C(=O)NN2CCCCC2)nn(-c2ccc(Cl)cc2Cl)c1-c1ccc(Br)cc1`, the call was inactive.

For the molecule `Cc1nc(-c2ccc3c(c2)CCN(CCC2CCC(NC(=O)/C=C/c4ccc(F)cc4)CC2)CC3)no1` (stereo not drawn), the call was inactive.

As to `CC=Cc1ccc(O)c(OC)c1`, the outcome was inactive.

As for `CNC(=O)[C@H]1O[C@@H](n2cnc3c(NCc4cc(Cl)ccc4OCc4cc(C)no4)ncnc32)[C@H](O)[C@@H]1N`, the outcome was inactive.

With `O=c1[nH]cc(F)c(=O)[nH]1`, the call was inactive.

For the molecule `FC(F)(F)C(F)(F)C(F)(F)C(F)(F)C(F)(F)C(F)(F)CCI`, the AC50 is 19.7 µM (active).

For the molecule `CC(=O)Oc1ccccc1C(=O)O`, the call was inactive.

As for `Cc1cccc(C)c1O`, the outcome was inactive.

For `O=C(N[C@@H](Cc1ccccc1)[C@@H](O)C(=O)N1C[C@@H](O)[C@@H](O)C1)c1cc2cc(Cl)ccc2[nH]1`, the call was inactive.

With `CC1=C(/C=C/C(C)=C/C=C/C(C)=C/CO)C(C)(C)CCC1`, the result was inactive.

Values taken from PubChem BioAssay (EPA / NIEHS).
